Measurements as given in PubChem BioAssay.

These molecules were tested against NADPH oxidase 2 (Homo sapiens) (UniProt P04839) (assay: compounds shifting NOX2 Amplex Red fluorescence – cell-based, HEK293-NOX2, PMA-stimulated, NOX inhibitor project, primary screen (AID 1159; also: test concentration not given here)). Details: 45 min, higher = more signal, called active from +8 up or from −8 down.
NADPH oxidase 2 (Homo sapiens), sequence (P04839 whole entry, looked up): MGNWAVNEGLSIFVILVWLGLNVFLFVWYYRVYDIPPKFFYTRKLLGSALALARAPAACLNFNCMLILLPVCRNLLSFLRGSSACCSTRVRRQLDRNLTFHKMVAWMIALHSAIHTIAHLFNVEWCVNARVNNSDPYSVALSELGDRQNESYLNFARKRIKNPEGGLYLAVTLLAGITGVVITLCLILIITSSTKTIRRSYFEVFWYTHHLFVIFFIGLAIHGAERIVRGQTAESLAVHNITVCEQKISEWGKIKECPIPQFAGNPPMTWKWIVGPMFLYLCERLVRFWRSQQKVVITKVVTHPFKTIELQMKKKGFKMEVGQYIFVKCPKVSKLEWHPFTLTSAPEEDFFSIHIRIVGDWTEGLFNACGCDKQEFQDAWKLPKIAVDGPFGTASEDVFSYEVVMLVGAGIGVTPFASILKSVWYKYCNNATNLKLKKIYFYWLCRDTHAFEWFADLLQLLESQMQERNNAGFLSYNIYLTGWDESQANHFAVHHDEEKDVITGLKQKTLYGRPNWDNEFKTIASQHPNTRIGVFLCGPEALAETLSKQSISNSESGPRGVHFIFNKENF

z-score, inactive:
COc1ccc(COC(=O)NN=C2C[C@@H](O)[C@@H](O)[C@@H]3[C@@H]4C(=O)N(c5ccc(F)cc5F)C(=O)[C@@H]4CC[C@@H]23)cc1 1.5
CC(C)[C@@H](OCc1ccccc1)[C@H](C)C=NO[C@H](C)c1cn([C@H](CO)Cc2ccccc2)nn1 -2.23
COC(=O)[C@H](C)NC(=O)CCC1CC(OC(=O)NCc2cccc3ccccc23)CC2(CCCC(COC(=O)NCCc3ccc(Cl)cc3)O2)O1 (stereo not given in full) 0.779
COc1ccc(-c2nc3c(c4c2C[C@H](C)OC4)CN(CCC(C)C)CC3)cc1 -0.112
O=C(NN=C1C[C@@H](O)[C@@H](O)[C@@H]2[C@@H]3C(=O)N(c4cccc(Oc5ccccc5)c4)C(=O)[C@@H]3CC[C@H]12)OCc1ccccc1 1.25
CCOC(=O)CCN1C(=O)[C@H]2[C@H]3[C@H](O)[C@H](O)CC(=NNC(=O)OCc4ccc(OC)cc4)[C@@H]3CC[C@H]2C1=O -3.2
CCN1C(=O)[C@H]2[C@H]3[C@H](O)C=CC(=O)[C@@H]3CC[C@H]2C1=O 0.0244
C=C(CCCC)C(=O)CC[C@@H](OC(C)=O)c1cccc(OCCO)c1 -1.14
O=C1C[C@]2(c3ccc([N+](=O)[O-])cc3)C(=O)N(CCN3CCOCC3)c3cc(CO)ccc3[C@H]2N1CC12CC3CC(CC(C3)C1)C2 0.194
[N-]=[N+]=NCc1ccccc1[C@@H]1OC(c2ccc(OCCCO)cc2)=N[C@]1(Cc1ccccc1)C(=O)N1CCOCC1 -1.85
